Results filed as inconclusive are left out. Where a call stands in place of a potency, no number is given. The source made the active and inactive calls. Calls come from the whole dose curve; as a rule, active = well fitted inhibition curve with a large enough effect in the signal ratio, with a control signal flat (not every such curve was filed as active); inconclusive = small, poorly fitted or top-dose-only effect, or effect the other way, or a change in a side signal; inactive = flat fitted curve, though single readings scatter; the % refers to the signal ratio.
Potency is the fitted concentration of half-maximal effect.

This assay in a line: qHTS Assay for Identification of Small Molecule Antagonists for NFkB Signaling Pathway (AID 895). The following applies: NFkB beta-lactamase reporter cells, FRET ratio 460/530; series mostly up to 38.3 µM. As to the method:
NIH Molecular Libraries Screening Centers Network [MLSCN]
NIH Chemical Genomics Center [NCGC]
The TNF alpha/NFkB signaling pathway was assayed in NFkB-bla cells (Invitrogen), a ME-180 cervical carcinoma line containing a stably integrated beta-lactamase reporter gene controlled by a NFkB response element. […] The assay was screened at the EC50 of TNF alpha activation to identify inhibitors of TNF alpha/NFkB signaling.
NCGC Assay Protocol Summary:
Cells were trypsinized, washed in assay medium (AM, OPTI MEM with 0.5% fetal bovine serum, 0.1 mM nonessential amino acids, 1 mM sodium pyruvate, 10mM HEPES pH 7.3, 100U/ml penicillin, and 100 ug/ml streptomycin) and plated at 1000 cells/5 uL/well into black clear-bottom 1536 well plates. After an overnight incubation at 37 C and 5% CO2, 23 nL of compound were delivered by a pin tool, 1 uL of TNF alpha (10 pM final concentration in AM) was added and plates were incubated at 37 C for 5 hrs. One uL of LiveBLAzerTM detector mix (Invitrogen) was added, the plates incubated at room temperature for 2 hrs, and fluorescence intensity at 460 and 530 nm emission was measured at 405 nm excitation by an Envision (Perkin Elmer).
In general terms: In qHTS, concentration-response curves come from the screen itself.
On to `NC[C@H](CP(=O)(O)O)c1ccc(Cl)cc1`, for which the Potency result is “inactive”. For `Brc1c(Br)c(Br)c2n[nH]nc2c1Br` the value was 5.01 µM (active); for `CN1CC[C@@]23CCCC[C@@H]2[C@@H]1Cc1ccc(O)cc13`, “inactive”. For `Oc1ccc2c3c1O[C@H]1c4[nH]c5ccccc5c4C[C@]4(O)[C@H](C2)N(CC2CC2)CC[C@@]314`, the Potency result is “inactive”. As for `N[C@H](CCP(=O)(O)O)C(=O)O`, the Potency result is “inactive”. As to `CN1CCN(c2ccc3ccccc3n2)CC1`, the Potency entry was “inactive”. For `C/C(O)=C(/C#N)C(=O)Nc1cc(Br)ccc1Br` the value was “inactive”; for `COc1ccc(-n2nc(C(F)(F)F)cc2-c2ccc(Cl)cc2)cc1`, “inactive”; for `C=C(C)[C@H]1CN[C@H](C(=O)O)[C@@H]1CC(=O)O`, “inactive”.

As to `C=CCN1CCC2(C)c3cc(O)ccc3C[C@H]1[C@H]2C`, the Potency result is “inactive”. For `COc1ccc2[nH]cc(CCN(C)C)c2c1` the value was “inactive”. Next, `C=CCN1CC[C@@]23c4c5ccc(O)c4O[C@H]2/C(=N\N=C2/CC[C@@]4(O)[C@H]6Cc7ccc(O)c8c7[C@@]4(CCN6CC=C)[C@@H]2O8)CC[C@]3(O)[C@@H]1C5`: “inactive”; `C[C@H](N)Cc1c[nH]c2ccc(OCc3cccs3)cc12`: “inactive”. For the compound `COC(=O)c1cc2c(cn1)[nH]c1ccccc12`, the Potency entry was “inactive”. In the case of `CP(=O)(O)CCCN`, the Potency result is “inactive”. Next, `Cc1o[nH]c(=O)c1C[C@H](N)C(=O)O`: “inactive”. As to `COC(=O)N1CCN(C(=O)Cc2ccc(Cl)c(Cl)c2)[C@H](CN2CCCC2)C1`, the Potency entry is “inactive”. For `N#CC(C#N)=Cc1ccc([N+](=O)[O-])c(O)c1` the value was “inactive”.
